Experimental data from the supplement of paper PMC8975748.
Structures can show the parent of a compound that is named as a salt.

tested on: Saccharomyces cerevisiae BY4741 SeMeCo community; test: z-score of subpopulation abundance vs DMSO median, subpopulation auxotrophic for HM; higher = larger share of this subpopulation than in DMSO controls; conditions: 10 µM; 24 h; SM minimal medium; subpopulation (auxotrophy): HM
Protocol: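 Fluorescent four-plasmid SeMeCo (self-establishing metabolically cooperating S. cerevisiae BY4741 community; plasmids pH-mRuby2, pL-mWasabi, pU-eCFP, pM-TagRFP657) was grown 24 h in minimal SM medium with each Selleck FDA-approved drug at 10 µM in 384-well plates. Cells were fixed and imaged by high-content confocal microscopy. For each auxotrophic subpopulation (and the prototroph), a z-score gives the deviation from the DMSO vehicle-control population median.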

Row | SMILES | z-score of subpopulation abundance
1 | CN1[C@@H]2C[C@@H](OC(=O)[C@H](CO)c3ccccc3)C[C@H]1[C@@H]1O[C@@H]12 [Scopolamine HBr] | -0.93
2 | CC[C@H]1CN2CC[C@]3(C(=O)Nc4ccccc43)[C@@H]2C[C@@H]1/C(=C\OC)C(=O)OC [Rhynchophylline] | -0.29
3 | CN[C@@H]1[C@@H](O)[C@@H](O[C@@H]2[C@@H](O)[C@H](O[C@H]3O[C@H](CN)CC[C@H]3N)[C@@H](N)C[C@H]2N)OC[C@]1(C)O.CN[C@@H]1[C@@H](O)[C@@H](O[C@@H]2[C@@H](O)[C@H](O[C@H]3O[C@H]([C@@H](C)N)CC[C@H]3N)[C@@H](N)C[C@H]2N)OC[C@]1(C)O.CN[C@@H]1[C@@H](O)[C@@H](O[C@@H]2[C@@H](O)[C@H](O[C@H]3O[C@H]([C@@H](C)NC)CC[C@H]3N)[C@@H](N)C[C@H]2N)OC[C@]1(C)O [Gentamicin Sulfate] | -0.24
4 | CC[C@H]1[C@@H]2C[C@H]3[C@@H]4N(C)c5ccccc5[C@]45C[C@@H]([C@@H]2[C@H]5O)N3[C@@H]1O [Ajmaline] | -0.37
5 | CN1C(=O)COc2c(C(=O)NC3CN4CCC3CC4)cc(Cl)cc21 (centres undefined) [Azasetron HCl] | 0.88
6 | CN1[C@@H]2CC[C@H]1C[C@@H](OC(=O)C(CO)c1ccccc1)C2 (some centres undefined) [Atropine sulfate monohydrate] | -0.85
7 | COc1ccc2[nH]cc(CCN)c2c1 [5-Methoxytryptamine] | -0.25
8 | O=[N+]([O-])C(Br)(CO)CO [Bronopol] | -0.03
9 | Cc1cc(O)ccc1Cl [Chlorocresol] | -0.29
10 | C=C[C@H]1CN2CC[C@H]1C[C@H]2[C@H](O)c1ccnc2ccccc12 [Cinchonidine] | -0.43
11 | C[C@@H]1CC[C@H]2[C@@H](C)C(=O)O[C@@H]3O[C@@]4(C)CC[C@@H]1[C@]32OO4 [Artemisinin] | -2.41
12 | CCN(C)C(=O)Oc1cccc([C@H](C)N(C)C)c1 [Rivastigmine Tartrate] | -1.12
13 | CCN(CC)CCOC(=O)C(O)(c1ccccc1)c1ccccc1 [Benactyzine hydrochloride] | -0.6
14 | C[CH2][Hg][S]c1ccccc1C(=O)[O-].[Na+] [Thimerosal] | 22.6
15 | CC(=O)O[C@H]1C[C@@H]2CC[C@@H]3[C@H](CC[C@@]4(C)[C@H]3C[C@H]([N+]3(C)CCCCC3)[C@@H]4OC(C)=O)[C@@]2(C)C[C@@H]1[N+]1(C)CCCCC1 [Pancuronium dibromide] | -1.06
16 | CN(C)[C@@H]1C(=O)C(C(N)=O)=C(O)[C@@]2(O)C(=O)C3=C(O)c4c(O)cccc4[C@@](C)(O)[C@H]3[C@H](O)[C@@H]12 [Oxytetracycline Dihydrate] | -0.75
17 | CC[C@@H](C(N)=O)N1CCCC1=O [Levetiracetam] | -0.1

Row | SMILES | z-score of subpopulation abundance
18 | CN(C)[C@@H]1C(=O)C(C(N)=O)=C(O)[C@@]2(O)C(=O)C3=C(O)c4c(O)ccc(Cl)c4[C@@](C)(O)[C@H]3C[C@@H]12 [Chlortetracycline HCl] | -0.67
19 | Cc1cc(C(C#N)c2ccc(Cl)cc2)c(Cl)cc1NC(=O)c1cc(I)cc(I)c1O (centres undefined) [Closantel] | -0.13
20 | C[N+](C)(C)CCCCCCCCCC[N+](C)(C)C [Decamethonium Bromide] | -0.42
21 | C[N+]12CCC(CC1)C(OC(=O)C(O)(c1ccccc1)c1ccccc1)C2 (centres undefined) [Clidinium Bromide] | -0.38
22 | Oc1cc(Cl)ccc1Oc1ccc(Cl)cc1Cl [Triclosan] | -1.82
23 | C=CN1CCCC1=O.II [Povidone iodine] | 1.1
24 | Cn1cc(C2=C(c3cn(C4CCN(Cc5ccccn5)CC4)c4ccccc34)C(=O)NC2=O)c2ccccc21 | -1.56
25 | CN[C@@H]1[C@@H](O)[C@@H](O[C@@H]2[C@@H](O)[C@H](O[C@H]3O[C@H]([C@@H](C)O)[C@@H](O)[C@H](O)[C@H]3N)[C@@H](N)C[C@H]2N)OC[C@]1(C)O [Geneticin (G418 Sulfate)] | -0.26
26 | NCC(O)c1ccc(O)cc1 (racemic) [(+,-)-Octopamine HCl] | -0.78
27 | C[C@H]1O[C@H](O[C@H]2[C@H](O)[C@@H](O)[C@@H](O)[C@H](O)[C@@H]2O)[C@@H](N)C[C@@H]1NC(=N)C(=O)O [Kasugamycin hydrochloride] | -0.08
28 | CN(C)[C@@H]1C(=O)C(C(N)=O)=C(O)[C@@]2(O)C(=O)C3=C(O)c4c(O)cccc4[C@@](C)(O)[C@H]3C[C@@H]12 [Tetracycline HCl] | 0.72
29 | CCCN1C[C@H](CSC)C[C@@H]2c3cccc4[nH]cc(c34)C[C@H]21 [Pergolide Mesylate] | -0.36
30 | COc1cc2c(cc1OC)C1CC(=O)C(CC(C)C)CN1CC2 (centres undefined) [Tetrabenazine (Xenazine)] | 0.63
31 | CCOC(=O)Nc1ccc(NCc2ccc(F)cc2)cc1N [Retigabine] | 0.58
32 | Nc1ccncc1 [4-Aminopyridine] | 0.26
33 | O=C(O[C@H]1C[C@H]2CC[C@@H](C1)[N+]21CCCC1)C(O)(c1ccccc1)c1ccccc1 [Trospium chloride] | 0.4
34 | Oc1cccc2cccnc12 [8-Hydroxyquinoline] | 2.14
